# Calls of active or inactive are those of the source.
# Key:
# [1] = tested on: Human papillomavirus type 1a protein E7 (residues 44-93); experiment: HPV1a E7 fragment binders on microarrays, primary screen, biochemical, small-molecule microarray, residues 44-93, 635 nm fluorescence (AID 1108); details: small-molecule microarray binding, fluorescence 635 nm; higher = more signal;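 also: E7 fragment applied at 1 µg/mL in TBST for 1 h at 4 C; score combines spot fluorescence with its signal to noise ratio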
# [2] = modulators of HCV replicon luciferase signal, primary screen, HCV replication inhibitor project, Huh7 cells, luciferase reporter (AID 1109); details: 48 h, higher = more signal;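 also: huh7 hepatoma cells harbouring a luciferase neomycin HCV replicon reporter; luciferase luminescence as measure of HCV replicon replication; test concentration not given here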
# [3] = molecular target: Left-right determination factor 2 (Homo sapiens) (UniProt O00292); experiment: LEFTY2 binders on small-molecule microarrays, primary screen, biochemical, small-molecule microarray, 635 nm fluorescence scan (AID 1110); details: LEFTY2 binding, higher = more signal
# [4] = molecular target: Calmodulin-1 (Homo sapiens) (UniProt P0DP23); experiment: CALM1 binders on microarrays, EGTA buffer, profiling panel, biochemical, small-molecule microarray, Cy5-labelled CALM1 (AID 1111); details: Cy5-CALM1 binding fluorescence, higher = more signal;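 also: labelled calmodulin applied in Tris saline Tween buffer holding calcium plus EGTA and DTT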
# [5] = molecular target: Calmodulin-1 (Homo sapiens) (UniProt P0DP23); experiment: calcium-bound CALM1 binders on microarrays, profiling panel, artefact control for SMM control-protein annotation, biochemical, small-molecule microarray, Cy5-labelled CALM1, plus calcium (AID 1112); details: Cy5-CALM1 binding fluorescence, higher = more signal;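 also: score merges spot fluorescence with signal to noise from triplicate slides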
# [6] = small-molecule microarray binders of probe aWnt5a, primary screen, biochemical, biotinylated probe, 635/667 nm fluorescence (AID 1113); details: higher = more signal;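 also: score merges 667 nm fluorescence intensity with signal-to-noise per printed feature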
# [7] = small-molecule microarray binders of probe aShh, primary screen, biochemical, biotinylated probe, 635/667 nm fluorescence (AID 1114); details: higher = more signal;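 also: probe is biotin-labelled aShh protein from a stem cell growth factor screen; measures binding of labelled protein to compounds printed on the slide; score merges feature fluorescence at 667 nm with signal-to-noise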
# [8] = small-molecule microarray binders of probe aNog, primary screen, biochemical, biotinylated probe, 635/667 nm fluorescence (AID 1115); details: higher = more signal;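 also: probe is biotinylated aNog protein used at 0.15 µg/mL for 1 h at 4 C; z-score combines 667 nm fluorescence of each spot with its signal to noise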
# [9] = molecular target: Torsin-1A-interacting protein 1 (Homo sapiens) (UniProt Q5JTV8); experiment: LAP1 binders from COS7 cell lysate, primary screen, small-molecule microarray, 635/667 nm fluorescence (AID 1116); details: COS7-hLAP1 lysate binding, 635 nm fluorescence, higher = more signal
# [10] = molecular target: Alpha-bungarotoxin (Bungarus multicinctus) (UniProt P60615); experiment: alpha-bungarotoxin binders on microarray, profiling panel, artefact control for SMM control protein annotation, biochemical, small-molecule microarray, Alexa647 label, 635/667 nm fluorescence (AID 1117); details: alpha-BTX-A647 binding fluorescence, higher = more signal
# [11] = molecular target: Albumin (Bos taurus) (UniProt P02769); experiment: bovine serum albumin binders on microarray, profiling panel, artefact control for SMM control protein annotation, biochemical, small-molecule microarray, Alexa647 label, 635/667 nm fluorescence (AID 1118); details: BSA-A647 binding, fluorescence 635 nm, higher = more signal;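 also: score merges 667 nm emission intensity and signal-to-noise per printed compound spot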
# [12] = small-molecule microarray binders of probe aXIP, primary screen, biochemical, NeuroSMM set, 635/667 nm fluorescence (AID 1119); details: higher = more signal, called active from +8 up or from −8 down;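 also: probe is the protein aXip251-270 applied at 1 µg/mL to compound-printed slides; binding of probe to printed compounds measured as 667 nm fluorescence plus signal to noise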
# [13] = small-molecule binders of probe aNOTCH3, primary screen, biochemical, small-molecule microarray, 635/667 nm fluorescence (AID 1120); details: higher = more signal;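 also: probe is a biotin-tagged antibody raised against NOTCH3 rather than NOTCH3 protein; score merges spot fluorescence near 667 nm with spot signal to noise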
# [14] = small-molecule binders of probe aNOTCH2, primary screen, biochemical, small-molecule microarray, 635/667 nm fluorescence (AID 1121); details: higher = more signal;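 also: score merges feature fluorescence read at 667 nm with its signal to noise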
# [15] = molecular target: Carbonic anhydrase 2 (Homo sapiens) (UniProt P00918); experiment: CAII small-molecule binders, profiling panel, biochemical, small-molecule microarray, Alexa647-labelled CAII (AID 1122); details: CAII-A647 binding fluorescence, higher = more signal
# [16] = COS7 lysate on small-molecule microarray, probe aHis, 635 nm (AID 1123); details: COS7 cell lysate, fluorescence, higher = more signal;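 also: z-score combines 667nm fluorescence intensity with signal-to-noise per printed compound spot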
# [17] = compound binding in COS7 lysate, probe aLAP1, primary screen, cell lysate, small-molecule microarray (AID 1124); details: probe aLAP1, fluorescence, higher = more signal;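 also: lysate comes from COS7 cells expressing LAP1 and is applied at 0.3 µg/mL; score merges spot fluorescence near 667 nm with signal-to-noise over triplicate slides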
# [18] = tested on: Sam68 (KHDRBS1); experiment: Sam68 small-molecule binders, primary screen, biochemical, small-molecule microarray, 635 nm fluorescence (AID 1125); details: small-molecule microarray binding, higher = more signal;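 also: score merges 667 nm channel intensity with signal to noise over triplicate slides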
# [19] = tested on: Chordin-like protein 2 (CHRDL2); experiment: CHRDL2 small-molecule binders, primary screen, biochemical, small-molecule microarray, 635 nm fluorescence (AID 1126); details: small-molecule microarray binding, fluorescence 635 nm; higher = more signal;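 also: printed compound slides probed with Chrdl2 protein at 4 µg/mL for 1 h at 4 C; score merges 667 nm emission intensity with signal to noise over three replicate slides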
# [20] = molecular target: Concanavalin-A (Canavalia ensiformis) (UniProt P02866); experiment: ConA small-molecule binders, primary screen, artefact control for SMM control protein annotation, biochemical, small-molecule microarray, Alexa647 label, 635 nm (AID 1127); details: ConA-A647 binding fluorescence, higher = more signal;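 also: z combines 667 nm emission intensity with signal-to-noise across three replicate slides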
# Concanavalin-A (Canavalia ensiformis), sequence (P02866 whole entry, looked up): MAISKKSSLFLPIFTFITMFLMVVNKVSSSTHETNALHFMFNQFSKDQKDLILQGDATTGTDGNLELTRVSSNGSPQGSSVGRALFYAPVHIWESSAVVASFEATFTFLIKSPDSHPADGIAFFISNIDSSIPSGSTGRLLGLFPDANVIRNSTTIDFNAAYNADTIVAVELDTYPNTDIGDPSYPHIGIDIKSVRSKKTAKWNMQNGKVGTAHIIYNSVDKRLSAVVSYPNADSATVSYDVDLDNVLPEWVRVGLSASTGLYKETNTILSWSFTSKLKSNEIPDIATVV
# Alpha-bungarotoxin (Bungarus multicinctus), sequence (P60615 whole entry, looked up): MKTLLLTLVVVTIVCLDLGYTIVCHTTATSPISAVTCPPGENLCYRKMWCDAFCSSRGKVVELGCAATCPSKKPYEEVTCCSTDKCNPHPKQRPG
# Albumin (Bos taurus), sequence (P02769 whole entry, looked up): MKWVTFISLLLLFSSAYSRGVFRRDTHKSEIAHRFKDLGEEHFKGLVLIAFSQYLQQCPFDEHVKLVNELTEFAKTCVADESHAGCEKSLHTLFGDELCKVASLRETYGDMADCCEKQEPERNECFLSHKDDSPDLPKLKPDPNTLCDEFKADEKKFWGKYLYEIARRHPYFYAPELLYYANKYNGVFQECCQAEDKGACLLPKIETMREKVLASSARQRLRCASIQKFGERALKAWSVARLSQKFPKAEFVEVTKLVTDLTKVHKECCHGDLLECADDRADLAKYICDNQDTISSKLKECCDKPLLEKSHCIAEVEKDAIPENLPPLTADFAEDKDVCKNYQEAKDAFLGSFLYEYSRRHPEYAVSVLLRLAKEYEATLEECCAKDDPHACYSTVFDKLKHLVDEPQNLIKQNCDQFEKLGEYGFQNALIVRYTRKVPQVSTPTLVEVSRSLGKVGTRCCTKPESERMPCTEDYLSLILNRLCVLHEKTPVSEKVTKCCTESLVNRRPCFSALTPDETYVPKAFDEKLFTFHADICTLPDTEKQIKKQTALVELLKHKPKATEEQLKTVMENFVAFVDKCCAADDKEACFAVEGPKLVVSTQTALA
# Torsin-1A-interacting protein 1 (Homo sapiens), sequence (Q5JTV8 whole entry, looked up): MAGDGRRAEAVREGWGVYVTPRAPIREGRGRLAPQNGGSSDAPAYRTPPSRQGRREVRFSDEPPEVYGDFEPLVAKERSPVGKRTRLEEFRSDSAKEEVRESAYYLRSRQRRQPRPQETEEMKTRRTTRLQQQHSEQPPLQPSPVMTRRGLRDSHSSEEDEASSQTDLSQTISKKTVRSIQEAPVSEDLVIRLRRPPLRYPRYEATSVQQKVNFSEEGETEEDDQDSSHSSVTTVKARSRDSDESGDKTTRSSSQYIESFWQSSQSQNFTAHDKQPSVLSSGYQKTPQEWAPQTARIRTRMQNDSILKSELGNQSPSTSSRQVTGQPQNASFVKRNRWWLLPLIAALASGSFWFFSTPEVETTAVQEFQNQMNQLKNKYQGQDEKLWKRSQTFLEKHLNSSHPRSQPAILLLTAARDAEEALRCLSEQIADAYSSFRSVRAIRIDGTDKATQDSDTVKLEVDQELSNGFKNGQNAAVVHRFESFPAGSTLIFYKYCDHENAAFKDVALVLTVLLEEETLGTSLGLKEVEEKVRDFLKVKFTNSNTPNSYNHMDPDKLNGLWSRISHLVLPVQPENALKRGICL
# Left-right determination factor 2 (Homo sapiens), sequence (O00292 whole entry, looked up): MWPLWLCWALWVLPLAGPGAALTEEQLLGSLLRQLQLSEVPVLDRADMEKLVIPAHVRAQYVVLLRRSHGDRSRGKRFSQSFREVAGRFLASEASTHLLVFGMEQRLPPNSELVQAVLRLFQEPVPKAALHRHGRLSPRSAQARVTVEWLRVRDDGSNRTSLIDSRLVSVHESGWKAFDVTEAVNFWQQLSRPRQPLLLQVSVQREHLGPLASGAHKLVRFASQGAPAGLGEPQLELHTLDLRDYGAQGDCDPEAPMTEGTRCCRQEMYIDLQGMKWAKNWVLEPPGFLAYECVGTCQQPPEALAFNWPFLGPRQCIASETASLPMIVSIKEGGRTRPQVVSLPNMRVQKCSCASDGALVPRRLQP
SMILES,composite z-score [1],z-score [2],composite z-score [3],composite z-score [4],composite z-score [5],composite z-score [6],composite z-score [7],composite z-score [8],composite z-score [9],composite z-score [10],composite z-score [11],composite Z-score [12],composite z-score [13],composite z-score [14],composite z-score [15],composite z-score [16],composite z-score [17],composite z-score [18],composite z-score [19],composite z-score [20]
CCOc1cc(C(O)C2C=CC3C(=O)NC(=O)C3N2Nc2ccc(Cl)cc2Cl)ccc1O (stereo not given),-1.7,0.822,-1.18,-0.07,-0.0008,-0.154,0.0062,0.119,0.0975,-0.0945,-0.671,0.568 (inactive),-0.152,-0.0601,0.797,1.23,-0.587,-1.94,-0.157,-0.915
CC(C)C[C@@H]1NC(=O)[C@@H]2C[C@H](C(=O)NCCCCCCN)[C@H](c3cccc(OCCO)c3)N2C1=O,1.46,-0.125,0.281,0.861,-0.0534,-0.0461,-0.349,-0.346,1.13,1.67,0.586,0.799 (inactive),0.16,-0.0859,0.659,2.22,0.636,1.31,0.668,1.03
CCCNC(=O)[C@@]1(Sc2ccc(C)cc2)CC(=O)N(C2Cc3ccccc3C2)[C@@H]1c1ccc(CO)cc1I,1.08,-1.65,0.698,0.183,0.497,0.0932,-0.221,1.17,0.604,0.161,-0.533,-0.0764 (inactive),0.606,-0.0186,0.427,0.807,0.702,0.95,0.378,-0.162
COCCOC(=O)N1C(=O)[C@@]2(c3ccccc31)[C@H](c1ccc(O)cc1)N1[C@H](c3ccccc3)[C@H](c3ccccc3)OC(=O)[C@H]1[C@@H]2C(=O)N1CCN(c2ncccn2)CC1,1.29,-1.51,0.332,0.667,0.618,-0.0084,0.0469,0.927,0.675,0.692,0.397,0.0692 (inactive),-0.0014,0.0456,0.202,1.83,1.03,1.2,0.375,0.928
C=C[C@@H](OC)[C@H](OC(=O)Nc1ccc(OC)cc1)c1ccc(O)c(F)c1,0.392,0.859,-0.227,-1.84,-1.47,-0.208,0.0796,-0.834,0.302,-0.839,-0.715,0.656 (inactive),-0.0581,-0.2,0.268,1.93,0.117,0.21,0.746,-0.728
O=C1C[C@]2(c3ccc([N+](=O)[O-])cc3)C(=O)N(C3CC3)c3cc(CO)ccc3[C@H]2N1CC12CC3CC(CC(C3)C1)C2,0.471,-0.479,-1.6,-0.448,-0.87,-0.148,-0.124,0.632,-0.604,-0.444,0.393,-0.571 (inactive),-0.213,-0.0357,0.76,0.422,0.401,-0.183,-0.201,0.176
O=C1NC(=O)C2C1C=CC(C(O)c1ccco1)N2Nc1ccc(Cl)cc1Cl (stereo not given),0.478,-0.664,-0.39,0.317,0.381,-0.152,0.111,-0.3,0.478,0.396,0.78,0.731 (inactive),-0.0967,-0.153,0.794,1.28,0.317,-0.0532,0.167,0.321
Cc1cc(C)c(C(O)C2C=CC3C(=O)N(c4ccccc4)C(=O)C3N2Nc2ccccc2F)c(C)c1 (stereo not given),0.0453,0.937,-0.636,0.139,-0.0086,0.184,0.282,1.32,0.563,0.505,0.553,0.224 (inactive),0.0602,0.0278,0.365,1.08,0.725,-0.186,0.0036,0.511
CO[C@H]1O[C@H](CO)[C@@H](OC(=O)Nc2ccccc2)[C@H](OC(=O)c2cc3ccccc3[nH]2)[C@H]1OC(=O)c1cc2ccccc2[nH]1,0.0679,-2.05,0.165,0.204,0.47,0.0642,0.14,-0.367,0.621,0.326,0.124,1.12 (inactive),-0.0368,-0.0166,0.793,0.68,0.94,0.396,0.132,0.282
CC#CCO[Si](C#Cc1ccccc1)(C(C)C)C(C)C,-2.07,0.046,-0.0764,-0.0874,0.877,-0.224,-0.0769,-0.281,-0.785,-1.53,-1.33,-0.197 (inactive),-0.365,-0.156,-0.624,-0.445,-0.353,-1.18,-0.913,-1.46
[N-]=[N+]=Nc1ccccc1[C@H]1OC(c2ccc(OCCCO)cc2)=N[C@@]1(Cc1ccccc1)C(=O)NCCN1CCOCC1,0.632,-1.85,0.331,2.07,0.469,0.248,0.171,-0.61,0.998,1.8,0.887,1.16 (inactive),0.457,0.117,0.529,2.87,0.634,1.3,0.0045,1.16

# — PubChem BioAssay
